Screening data deposited in PubChem by National Center for Advancing Translational Sciences (NCATS).
Pf growth 48h: P. falciparum growth inhibition at 48 hours (one generation). Potency, µM (titrated, usually from 28.7 µM), usual class: inhibitors. 5.9% of 310,000 active. P. falciparum luciferase growth in erythrocytes, 48 h. AID 504832
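Parasite viability was followed by luminescence of a genomically integrated firefly luciferase. Cultures held 0.1% parasitemia at 2% hematocrit (final), incubated under 5% CO2 at 37 C.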
AMA1 RON2 block: AMA1-RON2 (P. falciparum) interaction inhibition; 0.2% of 360,000 active; Potency, µM (highest dose often 58.2 µM), actives largely listed as inhibitors; AID 720542; AlphaScreen AMA1-biotinylated RON2 peptide binding; also: nearly all actives have a fitted effect of over 45% in size
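AMA1 (3D7) with his tag at 25 nM final met compounds first, then biotinylated RON2 peptide at 25 nM; detection used donor plus acceptor beads, 10 µg/mL apiece, read by AlphaScreen after 30 min at room temperature.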
Shiga toxin inh: blocks Shiga toxin action in Vero cells; AID 2315; inhibition, % at 38.7 µM; Vero cells, Shiga toxin protein synthesis inhibition reporter; 9.2% of 290,000 active; in the data active = inhibition mostly above about 28%, no sharp cut-off; inactive = mostly below about 43%
Cycloheximide cs: affects cycloheximide protein synthesis inhibition readout, counter-screen | cell reporter, cycloheximide protein synthesis inhibition counterscreen | 12% of 300,000 active | max response, %; in the data active = max response mostly above about 13%, no sharp cut-off; inactive = mostly below about 14%; also: read at 38.3 µM for the half of the compounds with a filed dose
SARS PLP yeast: SARS-CoV PLP inhibition in yeast | Potency, µM (titrated, usually from 32.9 µM), most hits filed as activators | AID 485353 | 0.19% of 330,000 active | S. cerevisiae expressing SARS-CoV PLpro, growth rescue; calls by dose curve; also: nearly all actives have a fitted effect of over 55% in size
Pf growth 96h: inhibits malaria parasite growth, 96 h | P. falciparum luciferase reporter growth, 96 h | 6.9% of 320,000 active | Potency, µM (doses to about 28.7 µM), actives largely listed as inhibitors
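Luminescence readout: decreased luciferase signal marks inhibited growth of reporter-expressing P. falciparum in infected red cells (2% hematocrit, 0.05% parasitemia final), exposed to compound two generations (96 h, 37 C, 5% CO2).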
A number is an active result; [ ] = another dose, or the depositor's remark. In the library only some 19% were active in any assay of this set; here they are far more common. Unless noted, calls follow the shape of the dose curve; as a rule, active = well fitted curve in the direction sought with a large enough effect; inconclusive = small, poorly fitted or top-dose-only effect, or another doubt; inactive = no such curve, though single readings can be large; an effect the other way counts as inactive or inconclusive.

COCc1c(C(=O)OCC(=O)N2c3ccccc3CC2C)oc2ccccc12 (centres undefined) was read as Pf growth 48h inactive, AMA1 RON2 block inactive, Shiga toxin inh inactive, Cycloheximide cs inactive, SARS PLP yeast inactive and Pf growth 96h inactive.
Screening C/C(=N\NC(=O)c1csc(C)c1C)c1ccco1 returned Pf growth 48h inactive, AMA1 RON2 block inactive, Shiga toxin inh 62.3, Cycloheximide cs 37.2, SARS PLP yeast inactive and Pf growth 96h inactive.
`OCC[C@@H]1C[C@H](O)[C@@H](O)[C@@]2(OCCCc3cc(C(F)(F)F)ccc32)O1` gave AMA1 RON2 block inactive.
COc1cccc(-c2ccc(NC(=O)C3CCCN(Cc4cnn(C)c4)C3)cc2)c1 (centres undefined) was read as Pf growth 48h inconclusive, AMA1 RON2 block inactive, Shiga toxin inh inactive, Cycloheximide cs inactive and Pf growth 96h inconclusive.
For O=C(COC(=O)CCS(=O)(=O)c1ccccc1)Nc1ccc(N2CCCCC2)cc1 the results were Pf growth 48h inactive, AMA1 RON2 block inactive, SARS PLP yeast inactive and Pf growth 96h inactive.
`Cc1ccc(/C=N/N2CCN(c3ccccc3)CC2)cc1` gave Pf growth 48h inactive, AMA1 RON2 block inactive, Shiga toxin inh inactive, Cycloheximide cs 19, SARS PLP yeast inactive and Pf growth 96h inactive.
CC(C)OC(=O)c1ccc(NC(=O)c2ccco2)cc1 was read as Pf growth 48h inactive, AMA1 RON2 block inactive, Shiga toxin inh 77, Cycloheximide cs 46 and SARS PLP yeast inactive.
`O=C(NC(=S)N1CCCc2ccccc21)c1ccc([N+](=O)[O-])cc1` gave Pf growth 48h inconclusive, AMA1 RON2 block inactive, Shiga toxin inh 58.5, Cycloheximide cs 47.4, SARS PLP yeast inactive and Pf growth 96h 7.38µM.
`Cn1c(=O)oc2cc(S(=O)(=O)N3CCCC(C(=O)N4CC=C(c5ccccc5)CC4)C3)ccc21` (centres undefined) gave Shiga toxin inh inactive, Cycloheximide cs inactive, SARS PLP yeast inactive and Pf growth 96h inactive.
`C/C(N=Nc1nc2ccccc2s1)=N\Nc1ccccc1O` gave Pf growth 48h 2.6µM, AMA1 RON2 block inactive, Shiga toxin inh inactive, Cycloheximide cs inactive, SARS PLP yeast inactive and Pf growth 96h inactive.
Screening CCCS(=O)(=O)N1CCC(C(=O)NCCN(CC)c2ccccc2)CC1 returned Pf growth 48h inactive, AMA1 RON2 block inactive, Shiga toxin inh inactive, Cycloheximide cs inactive, SARS PLP yeast inactive and Pf growth 96h inactive.
For Nc1ccccc1C(=O)Nc1nccs1 the results were Pf growth 48h inactive, AMA1 RON2 block inactive, Shiga toxin inh 61.7, Cycloheximide cs 44.7, SARS PLP yeast inactive and Pf growth 96h inactive.
C/C(=N\NC(=O)c1ccc2c(c1)OCO2)c1ccco1 was read as Pf growth 48h inactive, AMA1 RON2 block inactive, Shiga toxin inh inactive, Cycloheximide cs inactive, SARS PLP yeast inactive and Pf growth 96h inactive.
For NN(CCO)C(=S)Nc1ccc(Cl)cc1 the results were Pf growth 48h inactive, AMA1 RON2 block inactive, Shiga toxin inh inactive, Cycloheximide cs inactive, SARS PLP yeast inactive and Pf growth 96h inactive.
CCCCCCn1c(SCC(=O)NC2CCS(=O)(=O)C2)nc2ccccc2c1=O (centres undefined) was read as AMA1 RON2 block inactive.
`Cc1nnc(SCC(=O)NNC(=O)c2ccco2)s1` gave Pf growth 48h inconclusive, AMA1 RON2 block inactive, SARS PLP yeast inactive and Pf growth 96h inactive.
c1ccc(-c2ccccc2OCCCN2CCOCC2)cc1 was read as Pf growth 48h inactive, AMA1 RON2 block inactive, Shiga toxin inh inactive, Cycloheximide cs 27.7, SARS PLP yeast inactive and Pf growth 96h inactive.
`Cc1ccc2[nH]c3c(c2c1)CC/C(=C/c1ccccc1)C3=O` gave Pf growth 48h inactive, AMA1 RON2 block inactive, Shiga toxin inh inactive, Cycloheximide cs 23.3 and SARS PLP yeast inactive.
Screening CCCn1c(SCC(=O)Nc2cccc(NC(C)=O)c2)nnc1C(C)C returned Pf growth 48h inactive, AMA1 RON2 block inactive, Shiga toxin inh inactive, Cycloheximide cs inactive, SARS PLP yeast inactive and Pf growth 96h 4.15µM.
For COCCNC(=O)C1CCC(CNS(=O)(=O)c2ccc(F)cc2)CC1 (centres undefined) the results were Pf growth 48h inactive, AMA1 RON2 block inactive, Shiga toxin inh inactive, Cycloheximide cs inactive, SARS PLP yeast inactive and Pf growth 96h inconclusive.
`Cc1ccc(C)c(-c2nc3ccc(N)cc3[nH]2)c1` gave Pf growth 48h inconclusive, AMA1 RON2 block inactive, Shiga toxin inh inactive, Cycloheximide cs 14, SARS PLP yeast inactive and Pf growth 96h inactive.
